Inconclusive results are not listed. The source made the active and inactive calls. Calls come from the whole dose curve; as a rule, active = well fitted cell-killing curve with a large enough effect; inconclusive = small, poorly fitted or top-dose-only effect, or effect the other way; inactive = no such curve, though single readings can be large or run the other way.
System: CASKI
Assay: Confirmatory qHTS for gynecologic anti-cancer compounds from libraries of approved drugs and bioactive compounds; note: nearly all actives have a fitted effect of over 55% in size
Conditions: gynecologic cancer cell panel viability, ATPlite luminescence, 48 h; series mostly up to 57.6 µM
In short: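 Cells (1,000/well) plated 16 h, then exposed 48 h at 37 °C to 11 concentrations (1:3) from 57.5 uM to 0.977 nM. Viability by ATPlite luminescence after 15 min; IC50 derived, with HEK 293T used for selectivity index.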
Potency is the fitted concentration of half-maximal effect.

SMILES	Potency
O=C1c2c(O)ccc(O)c2C(=O)c2c(NCCNCCO)ccc(NCCNCCO)c21	7.69 µM (active)
COc1cc(N2CCC(N3CCN(C)CC3)CC2)ccc1Nc1ncc(Cl)c(Nc2ccccc2S(=O)(=O)C(C)C)n1	12.2 µM (active)
CCS(=O)(=O)c1cccc(-c2cc(C(=O)NC3CCN(C)CC3)c(C)c3[nH]c4ncc(C)cc4c23)c1	4.76 µM (active)
COc1cc(Nc2ncc3c(n2)-c2ccc(Cl)cc2C(c2c(F)cccc2OC)=NC3)ccc1C(=O)O	19.3 µM (active)
CCCC(=O)O[C@]1(C(=O)CCl)[C@@H](C)C[C@H]2[C@@H]3CCC4=CC(=O)C=C[C@]4(C)[C@@]3(F)C(=O)C[C@@]21C	30.6 µM (active)
Nc1cccc(-c2cc3c(Oc4cccc(O)c4)ncnc3[nH]2)c1	7.69 µM (active)
CN1C(=O)C(Cc2c[nH]c3ccccc23)NC1=S (stereo not drawn)	inactive
O=C(Nc1cn[nH]c1-c1nc2ccc(CN3CCOCC3)cc2[nH]1)NC1CC1	2.73 µM (active)
Nc1ccccc1NC(=O)c1ccc(CNC(=O)OCc2cccnc2)cc1	15.3 µM (active)
COc1cc(N2CCC(N)CC2)ccc1Nc1ncc(Cl)c(-c2c[nH]c3ccccc23)n1	24.3 µM (active)
CC[C@H](CC#N)OC(=O)N[C@@H](C)c1cccc(NC(=O)Nc2ccc(-c3cnco3)c(OC)c2)c1	inactive
Cc1cncc2cccc(S(=O)(=O)N3CCCN(C(=O)CN)C[C@@H]3C)c12	inactive
CCc1nc(C(N)=O)c(Nc2ccc(N3CCC(N4CCN(C)CC4)CC3)c(OC)c2)nc1NC1CCOCC1	11.9 µM (active)
OCCNC1CCCc2c1[nH]c1ccc(-c3ccccc3)cc21 (stereo not drawn)	30.6 µM (active)
O=c1[nH]c(=O)n([C@H]2C[C@H](O)[C@@H](CO)O2)cc1C(F)(F)F	9.68 µM (active)
CC(C)C[C@H](NC(=O)[C@@H](NC(=O)c1cccc(-c2ccccc2)n1)[C@@H](C)O)B(O)O	0.0611 µM (active)
Cc1nc(N)sc1-c1ccnc(Nc2ccc(N3CCOCC3)cc2)n1	24.3 µM (active)
CN(C)C/C=C/C(=O)Nc1cc2c(Nc3ccc(F)c(Cl)c3)ncnc2cc1OC1CCOC1 (stereo not drawn)	21.7 µM (active)
